We go through 40 sequences from the supplement of paper PMC6555819.

This experiment relates to VDR:RXRa (NR concentration 270 nM, RXRa partner concentration 90 nM). The experiment is described as follows: PBM binding z-score (relative to random genomic background probes); higher = stronger binding; sequences stand for … in GC…GCGATTGACAGCGTAGAATGAAGG
As for the experimental part:
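Protein-binding microarray (Agilent 4x180K custom design, double-stranded 60-nt probes: 5' GC cap, 34-nt variable region, 24-nt constant primer region; full probe sequence given). Purified or IVT nuclear receptor:RXRα heterodimers (3:1 NR:RXRα, mostly 270:90 nM) or homodimers were incubated for 1 h in PBS with 2% milk and no ligand, then detected with Alexa488 antibodies. Fluorescence from o1-orientation probes (~5 replicates averaged) was converted to z-scores against 500 random hg19 background probes. Variable regions are seed direct-repeat (DR0–DR5) sites, all their single-nucleotide variants and half-site ablations.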
CGTCAAAGTTCACCTAAGGTAACGTAAAGCACGC: the PBM binding z-score was determined as 4.82.

In turn, CATCCAAGGTCAAAGGTCAGTGAAGAGATGACGG registered a PBM binding z-score of 6.71.

TCGAGTAGGTTACGGGGGCATTAAGGGATGAAGA had a PBM binding z-score of 3.4.

The sequence TCTTGTAGGTCAAAGGTTAAGAAAGCCGAAGCCT showed a PBM binding z-score of 4.54.

Sequence CAAAGTAGGTCACGAAAGGTCAAAGTCGAATGAC yielded a PBM binding z-score of 6.82.

Regarding ATACGTAGGTTAGGGTCATTCAGAAAGTAGGGAA, the PBM binding z-score turned out to be 4.37.

CGTCAAAGTTCAACTAAGTTAACGTAAAGCACGC gave a PBM binding z-score of 5.16.

CGAACTAGGTGACCAGGACAGTGAAGAGGTTGGA showed a PBM binding z-score of 0.673.

Sequence AGTCAAAGTTCACGAGGTAACGTAAGATTCAGCT had a PBM binding z-score of 4.94.

The sequence TCATATAGGTAATAAAGGTGAAAGTCGGCATCTA registered a PBM binding z-score of 1.42.

Sequence CAAACTAGGTCAAAGGTCAAAGACGAGCCAACCA had a PBM binding z-score of 6.69.

In turn, CCTACTGGGCCATTGAGAGGTCATTGATCATATG had a PBM binding z-score of 3.81.

The sequence CGAACTAGGTCAAAGGACTGTGAAAGGCGACGTA yielded a PBM binding z-score of 1.14.

CGAACTAGGTCCCCAGGACAGTGAAGAGGTTGGA displayed a PBM binding z-score of -0.892.

Take CGAACTGGGTCACCAGGACAGTGAAGAGGTTGGA: the PBM binding z-score was determined as 2.13.

Sequence CTATGTAGGTTCAGGGGGTCATTCAGTTTGAAAG yielded a PBM binding z-score of 6.91.

As to AGTCAAAGTTCACTAGGTTACGTAAGATTCAGCT, the PBM binding z-score worked out at 4.71.

TCTCGGAGGACACGAAAGGTCTGAGCTCGACATC displayed a PBM binding z-score of 0.182.

Turning to CGTCCAAGGTCAATGCTAGCTCAGTGAAAGCATT, the PBM binding z-score turned out to be 3.63.

Turning to CCTACTGGGCCATTCAGAGGTCATTGTTCATATG, the PBM binding z-score was found to be 3.9.

Sequence GCTAGTAGGTCAGTAAAAGGTCACACACCGGTCG had a PBM binding z-score of 4.99.

CGAACTAGGCCACCAGGACAGTGAAGAGGTTGGA showed a PBM binding z-score of -0.817.

In turn, ATCGAAACGTCGTGAGGTGAGTATACAGAAAGGC registered a PBM binding z-score of -0.25.

Sequence ATCGAATGGTCGAAGGTGAGTATACCCACCCGAA registered a PBM binding z-score of -0.0843.

In turn, ATCGAAAGGTCGACGAGGTGAGTATGCACCGTTT came in with a PBM binding z-score of 5.27.

Consider GCTAGTTGGTCAGTAAATGGTCACACACCGGTCG, for which the PBM binding z-score was -0.166.

Consider CCTAGTTGGGCAGGAGGTCACACACCGGATATGA, for which the PBM binding z-score amounted to 3.09.

For the sequence CGAACTAGCTCAAGGACAGTGAATCTCCGCACGC, the PBM binding z-score was -0.322.

In turn, CTATGTAGGTTAAGGGCGTCATTCAGTTTGAAAG returned a PBM binding z-score of 0.981.

With CCTAGCAGGCCAGGGTCACCCAAGCATTTCGCTT, the PBM binding z-score stood at 2.96.

Sequence CCTACTGGGCCACGAAAGGTGATTGATTCAGTGA gave a PBM binding z-score of -0.281.

In turn, CGAACTAGGTCACCAGGACTGTGAAGAGGTTGGA returned a PBM binding z-score of 2.26.

As for CGAACTAAGTCACCAGGACAGTGAAGAGGTTGGA, the PBM binding z-score was -0.118.

On to ATATGAAGGTTAGGGTCATTCAGAAAGTAGGGAA, for which the PBM binding z-score is 4.6.

The sequence CGAACTAGGTCAAAGGACAGTGACAGGCGACGTA gave a PBM binding z-score of 1.47.

Take CATACCGGGTCAGCTAGGCCAGAGTAGGGACGGC: the PBM binding z-score was found to be 2.57.

Sequence CCGAGTAGGTTACGAGGGGGCATTAAGTGCGAAT returned a PBM binding z-score of 5.39.

CGAACTAGGTCACCAGGAGAGTGAAGAGGTTGGA showed a PBM binding z-score of 1.71.

CGAACTAGGTCACCAGGACAGTGAAGAGGTTGGA: the PBM binding z-score is 1.93.

TCGAGTAGGTTACTGGGGCATTCAGGGATGAAGA came in with a PBM binding z-score of 0.313.
